The campaign covered roughly 360,000 compounds. About 950 (0.26%) were called active. Cut-off read from the data, not from the text of the source: active = inhibition above about 11%; inactive = the rest. Shown is part of a subset that was picked to be rich in actives.
assay: reduced absorbance of E. coli cultures with phage – HTS, RecBCD inhibitor project, primary screen (AID 651602); details: growth absorbance, at 11.9 µM, stronger effect = higher value

Row | SMILES | inhibition
1 | N#Cc1cccc(C(=O)NCC2CCN(C(=O)C(=O)c3cc4ccccc4o3)CC2)c1 | 1.78% (inactive)
2 | CC(C)(C)n1nc(C2CC2)c(Br)c1NC(=O)c1ccccc1F | 3.69% (inactive)
3 | CN1C(=O)C2CC(O)C(SC3CC4C(=O)N(C)C(=O)C4CC3O)CC2C1=O (stereo not given) | 5.11% (inactive)
4 | O=C1c2ccccc2C2=Nc3ccccc3SC(c3ccccc3F)C12 (stereo not given) | 19.6% (active)
5 | CC(C)CNc1cccc2c1S(=O)(=O)N[C@H](C)CO2 | 5.2% (inactive)
6 | COc1ccc(SSc2ccc(OC)cc2C(=O)O)c(C(=O)O)c1 | 3.45% (inactive)
7 | CC(=O)c1ccc(S(=O)(=O)NCC2CCN(C(=O)C(=O)c3cccs3)CC2)cc1 | 2.71% (inactive)
8 | Cc1cccc(-c2cnc(C(O)c3cc(C)cc(C)c3)[nH]2)c1 (stereo not given) | 9.2% (inactive)
9 | O=C(NNC(=O)c1ccccc1O)c1ccccc1O | 30% (active)
10 | Cc1cccc(NC(=O)c2ccc([N+](=O)[O-])o2)c1 | 14.2% (active)
11 | CCCCOCC1CN(CCCC)S(=O)(=O)c2c(Oc3ccc(F)cc3)cccc2O1 (stereo not given) | 5.95% (inactive)
12 | CN1C(=O)C(Br)(Br)CC1c1cccnc1 (stereo not given) | 2.07% (inactive)
13 | COc1cccc(CNC(=O)[C@H]2CCCN2C(=O)[C@H]2CCCN2C(=O)C2CCCCC2)c1 | 2.87% (inactive)
14 | C=CCNC(=O)CSc1nc2sc(C)c(C)c2c(=O)[nH]1 | 97.6% (active)
15 | CC(c1cccnc1)N(CCN(C)C)C(=O)Nc1ccc(Cl)c(Cl)c1 (stereo not given) | 1.6% (inactive)
16 | CCCCCCCCN1C(=O)[C@@H](CC(=O)N2CCN(C(=O)OCC)CC2)C[C@@]2(C(=O)OC)C1=C[C@H](C1CCCC1)O[C@@H]2C | 0.85% (inactive)
17 | CCOC(=O)NN1C(=O)c2ccccc2NC1c1cccc(O)c1 (stereo not given) | 2.82% (inactive)
18 | O=S1(=O)c2ccc(Br)cc2-n2nncc2CN1Cc1cccc(Cl)c1 | -0.4% (inactive)
19 | O=C(Nc1ccc(Cl)c(Cl)c1)N1CC=C(c2ccccc2)CC1 | 3.32% (inactive)
20 | C=CCn1c(=O)c(C(=O)Nc2ncccc2O)c(O)c2ccccc21 | 3.7% (inactive)
21 | COC(=O)C1=C(C)N(Cc2cccc(C(F)(F)F)c2)C(=NCc2cccc(C(F)(F)F)c2)NC1c1ccccc1C(F)(F)F (stereo not given) | 9.37% (inactive)
22 | COC(=O)[C@]12C[C@H](CC(=O)NCc3ccccc3)C(=O)N(CCC3=CCCCC3)C1=C[C@H](C(C)(C)C)O[C@@H]2C | 1.16% (inactive)
23 | CC(C)(C)OC(=O)N/N=C/c1ccc(C(=O)O)cc1 | 1.87% (inactive)
24 | Cc1cccc(NS(=O)(=O)c2cccc(C(=O)NNC(=O)c3ccccc3O)c2)c1 | 5.15% (inactive)
25 | COC(=O)[C@]12C[C@H](CC(=O)NCCc3ccccc3OC)C(=O)N(Cc3ccccc3)C1=C[C@H](C(C)C)O[C@@H]2C1CC1 | 1.94% (inactive)

— PubChem BioAssay AID651602 (The Scripps Research Institute Molecular Screening Center, 2012)
